{"source": "paper PMC12864922", "about": "“TDP-43 directly inhibits mRNA accumulation in neurites through modulation of mRNA stability”", "binders": {"B1": {"name": "ENSMUSG00000032194.294|Kank2 (ssRNA)", "RNA": "GGGAGUUCUACAGUCCGACGAUCGCUUCGAUAUCCGCAUGCUAAUGGAUGAGAAACUGGGUUGGCUGGUGGGUAGAUGUCAUGAUGGAGUCUUUGCACGUGUAUGAAACAGAAAACCAAACUUCAGGACAGACAGCUGCUGGUGUCUCUGGAUGCUCACAGCCUAGGGCACAUUUGAAAGGUCGUGCUCUGAGCUGAGCCCUGAGUUCCAGCCUUGUAGCCAGCAAGGGAGUUUAUUUAAGGUUCUGGAAGCAUCAGCUAUGACCCAAAGCACACGCUCCUCAGAAAAGCCCCUGUUUCUGUCCUCUUGCGGUCGCACUAGUGUGGAAUUCUCGGGUGUCAAGG"}, "B2": {"name": "ENSMUSG00000042529.84|Kcnj12 (ssRNA)", "RNA": "GGGAGUUCUACAGUCCGACGAUCGCUUCGAUAUCCGCAUGCUACCCCACAAAACACAAGAAAACAUUAACAGGUGGUUCAAUUUUUAAAAUUCCUGGUGUGGGGACAGUUGGAAUUCUACUCAGCGCUGCCAGGCAAGCAGCUGGACGGAGAACCCUGAGGGUUCUCAGAGGUCUGUUUUCUCCCUCACGUGGGCCAGGGCCUUAAGCGAGUUGUCAUGCUUAAGGAUGAAUCAGGCUGCUUGUGACCAUGUUAACGAUUCUAAUAAAGUGUCUGGAUGUCUCUUGGGGGUGGGGCCCACUAGCUCUUGCGGUCGCACUAGUGUGGAAUUCUCGGGUGUCAAGG"}, "B3": {"name": "ENSMUSG00000061578.34|Ksr2|40:50;139:145;150:154 (ssRNA)", "RNA": "GGGAGUUCUACAGUCCGACGAUCGCUUCGAUAUCCGCAUGCUACCACUCAACUAGGACCAAACUGGGCCAGAGAGGGUCCCAACACACCACACAAGGAGCCACAGACUGAGCACACCACCUCGGACUGUGGAGACCAAGACACAUGCCCAGUGGGCAGACUCAGACUCACACGCUGGACCACACACACCGCAACACACUACACAUGGACAGGGCCAACUGCUAUCCUUCUGCCUGGACGAGCCAGCUGUGGAGUGUCCCAGCUGUGCUAUCCUGGAACACAGAACCAGGAUGGAACCAGAAACCUCUUGCGGUCGCACUAGUGUGGAAUUCUCGGGUGUCAAGG"}, "B4": {"name": "ENSMUSG00000061578.47|Ksr2|61:67;72:76 (ssRNA)", "RNA": "GGGAGUUCUACAGUCCGACGAUCGCUUCGAUAUCCGCAUGCUACGGACUGUGGAGACCAAGACACAUGCCCAGUGGGCAGACUCAGACUCACACGCUGGACCACACACACCGCAACACACUACACAUGGACAGGGCCAACUGCUAUCCUUCUGCCUGGACGAGCCAGCUGUGGAGUGUCCCAGCUGUGCUAUCCUGGAACACAGAACCAGGAUGGAACCAGAAACAAUACACCUGCUCCGUUGUCAAGGCUUCUAGGCCAAGGUCAGGGUAGGGAGGUGGGGUGGGUUAAACUUGCAAACAUCCUCUUGCGGUCGCACUAGUGUGGAAUUCUCGGGUGUCAAGG"}, "B5": {"name": "ENSMUSG00000035202.92|Lars2 (ssRNA)", "RNA": "GGGAGUUCUACAGUCCGACGAUCGCUUCGAUAUCCGCAUGCUAUUUUACCCUACUGAUGAUGUGUUGUUGCCAUGGUAAUCCUGCUCAGUACGAGAGGAACCGCAGCUAGCUUGUGUCUCCAGUGUCUUUUACCAUCACAGGCCCUGGCUCUGUGCUACCUCCCUAGAAUACCUGUGGUUCAUCACCUUCAGCUCACACUCCAUUCAGACAAUGCUCACUUAGGCCUACAAGCAAGGGAGAGGCUUAAGCACAAGGUCUUUAAGCUUGAUACUGUGCCUGGUCUCAAUGCCUAGAAAUUCCAACUCUUGCGGUCGCACUAGUGUGGAAUUCUCGGGUGUCAAGG"}, "B6": {"name": "ENSMUSG00000004113.188|Cacna1b (ssRNA)", "RNA": "GGGAGUUCUACAGUCCGACGAUCGCUUCGAUAUCCGCAUGCUAGCAAUGUUCCUGUAUGUUUCUACCCUGCCUGGGAUGUCCCCAAUGACCCUGGCUCCUCUGCUCAACCAAGUGCCUGAUCUCUGGCUCUGAGCAUCGUGGAUGAGGUACGGCCUCAGGAAGCAUCGGGUGGAUUGGGUGGGAGCUGCUCAGAGCAGCACGGGGGCUUGUGUCUUAGGGACAUUGACAGUGUCCAUCAGCAUGUCAGAGAAGCAGCUGUAGUGCCCGUGUUUCUCCCUGAGUCAUGGGUUCUGAAGAAGCCACUCUUGCGGUCGCACUAGUGUGGAAUUCUCGGGUGUCAAGG"}, "B7": {"name": "ENSMUSG00000061578.131|Ksr2 (ssRNA)", "RNA": "GGGAGUUCUACAGUCCGACGAUCGCUUCGAUAUCCGCAUGCUAACCAGUUCACCAUCAUUCAUGGCUUCCCCCAAAGUCCCGAGUCCUGAGAACCGGGGCUGUGGCAAGAGAGUUCUGGUGUGUUCUCUCUGUGGGGCUAGCAAUGCCGGGGUUAAGUUCUCCCUCGGUGAUGGAGACGGUCCUGGGUAUGCAUGAUGGGUUACAUGGGUGUGUGUGUGUGUGUAACUGUUUACAAUGGUCUCCCUGCCUCUCACGGGCUGUGUUCCAGGAGAAUGCACAUAGAGAGGUUCUGUGGUCUCUGCCUCUUGCGGUCGCACUAGUGUGGAAUUCUCGGGUGUCAAGG"}, "B8": {"name": "ENSMUSG00000061578.129|Ksr2 (ssRNA)", "RNA": "GGGAGUUCUACAGUCCGACGAUCGCUUCGAUAUCCGCAUGCUAGGUGUGACCUUUACCAGUUCACCAUCAUUCAUGGCUUCCCCCAAAGUCCCGAGUCCUGAGAACCGGGGCUGUGGCAAGAGAGUUCUGGUGUGUUCUCUCUGUGGGGCUAGCAAUGCCGGGGUUAAGUUCUCCCUCGGUGAUGGAGACGGUCCUGGGUAUGCAUGAUGGGUUACAUGGGUGUGUGUGUGUGUGUAACUGUUUACAAUGGUCUCCCUGCCUCUCACGGGCUGUGUUCCAGGAGAAUGCACAUAGAGAGGUUCCUCUUGCGGUCGCACUAGUGUGGAAUUCUCGGGUGUCAAGG"}, "B9": {"name": "ENSMUSG00000058297.297|Spock2 (ssRNA)", "RNA": "GGGAGUUCUACAGUCCGACGAUCGCUUCGAUAUCCGCAUGCUAUGAGAGAGAGAAUACCCGAGGGCCACCCUGAUGCCCAGGAAGAGUGAGGGCAGCCCCCUGUGUGGUGGAAGAGGCUGGGCAGCUAGCUACUGGGGACCUUGUGCUGAGGCUUCCAGGACAAAGCCCCAGUCUGGCUCUCCCCCAGCCUCUCAGGGGCACUGGCUGGUCACAUCCACUGAGUAUUGAUCGGUUGGACUUUAGGGAAGAGCCUCCUCCUUCCCAUUCCUUUCUGCCACCCUGGAAUGGCCACCUUAAUCGUCCUCUUGCGGUCGCACUAGUGUGGAAUUCUCGGGUGUCAAGG"}, "B10": {"name": "ENSMUSG00000058297.285|Spock2 (ssRNA)", "RNA": "GGGAGUUCUACAGUCCGACGAUCGCUUCGAUAUCCGCAUGCUAUGUGUGUGUGUGAGAGAGAGAGAGAGAGAGAGAGAGAGAGAGAGAGAGAAAGAGAGAGAGAAUGAGAGAGAAUGAGAGAGAGAAUACCCGAGGGCCACCCUGAUGCCCAGGAAGAGUGAGGGCAGCCCCCUGUGUGGUGGAAGAGGCUGGGCAGCUAGCUACUGGGGACCUUGUGCUGAGGCUUCCAGGACAAAGCCCCAGUCUGGCUCUCCCCCAGCCUCUCAGGGGCACUGGCUGGUCACAUCCACUGAGUAUUGAUCCUCUUGCGGUCGCACUAGUGUGGAAUUCUCGGGUGUCAAGG"}, "B11": {"name": "ENSMUSG00000061578.130|Ksr2 (ssRNA)", "RNA": "GGGAGUUCUACAGUCCGACGAUCGCUUCGAUAUCCGCAUGCUAACCUUUACCAGUUCACCAUCAUUCAUGGCUUCCCCCAAAGUCCCGAGUCCUGAGAACCGGGGCUGUGGCAAGAGAGUUCUGGUGUGUUCUCUCUGUGGGGCUAGCAAUGCCGGGGUUAAGUUCUCCCUCGGUGAUGGAGACGGUCCUGGGUAUGCAUGAUGGGUUACAUGGGUGUGUGUGUGUGUGUAACUGUUUACAAUGGUCUCCCUGCCUCUCACGGGCUGUGUUCCAGGAGAAUGCACAUAGAGAGGUUCUGUGGUCUCUUGCGGUCGCACUAGUGUGGAAUUCUCGGGUGUCAAGG"}, "B12": {"name": "ENSMUSG00000058297.298|Spock2 (ssRNA)", "RNA": "GGGAGUUCUACAGUCCGACGAUCGCUUCGAUAUCCGCAUGCUAAGAGAAUACCCGAGGGCCACCCUGAUGCCCAGGAAGAGUGAGGGCAGCCCCCUGUGUGGUGGAAGAGGCUGGGCAGCUAGCUACUGGGGACCUUGUGCUGAGGCUUCCAGGACAAAGCCCCAGUCUGGCUCUCCCCCAGCCUCUCAGGGGCACUGGCUGGUCACAUCCACUGAGUAUUGAUCGGUUGGACUUUAGGGAAGAGCCUCCUCCUUCCCAUUCCUUUCUGCCACCCUGGAAUGGCCACCUUAAUCGUCAUCUCCCUCUUGCGGUCGCACUAGUGUGGAAUUCUCGGGUGUCAAGG"}, "B13": {"name": "ENSMUSG00000058297.286|Spock2 (ssRNA)", "RNA": "GGGAGUUCUACAGUCCGACGAUCGCUUCGAUAUCCGCAUGCUAUGUGUGAGAGAGAGAGAGAGAGAGAGAGAGAGAGAGAGAGAGAAAGAGAGAGAGAAUGAGAGAGAAUGAGAGAGAGAAUACCCGAGGGCCACCCUGAUGCCCAGGAAGAGUGAGGGCAGCCCCCUGUGUGGUGGAAGAGGCUGGGCAGCUAGCUACUGGGGACCUUGUGCUGAGGCUUCCAGGACAAAGCCCCAGUCUGGCUCUCCCCCAGCCUCUCAGGGGCACUGGCUGGUCACAUCCACUGAGUAUUGAUCGGUUGGCUCUUGCGGUCGCACUAGUGUGGAAUUCUCGGGUGUCAAGG"}, "B14": {"name": "ENSMUSG00000058297.288|Spock2 (ssRNA)", "RNA": "GGGAGUUCUACAGUCCGACGAUCGCUUCGAUAUCCGCAUGCUAAGAGAGAGAGAGAGAGAGAGAGAGAGAGAGAAAGAGAGAGAGAAUGAGAGAGAAUGAGAGAGAGAAUACCCGAGGGCCACCCUGAUGCCCAGGAAGAGUGAGGGCAGCCCCCUGUGUGGUGGAAGAGGCUGGGCAGCUAGCUACUGGGGACCUUGUGCUGAGGCUUCCAGGACAAAGCCCCAGUCUGGCUCUCCCCCAGCCUCUCAGGGGCACUGGCUGGUCACAUCCACUGAGUAUUGAUCGGUUGGACUUUAGGGAAGCUCUUGCGGUCGCACUAGUGUGGAAUUCUCGGGUGUCAAGG"}, "B15": {"name": "ENSMUSG00000058297.291|Spock2 (ssRNA)", "RNA": "GGGAGUUCUACAGUCCGACGAUCGCUUCGAUAUCCGCAUGCUAAGAGAGAGAGAGAAAGAGAGAGAGAAUGAGAGAGAAUGAGAGAGAGAAUACCCGAGGGCCACCCUGAUGCCCAGGAAGAGUGAGGGCAGCCCCCUGUGUGGUGGAAGAGGCUGGGCAGCUAGCUACUGGGGACCUUGUGCUGAGGCUUCCAGGACAAAGCCCCAGUCUGGCUCUCCCCCAGCCUCUCAGGGGCACUGGCUGGUCACAUCCACUGAGUAUUGAUCGGUUGGACUUUAGGGAAGAGCCUCCUCCUUCCCAUUCUCUUGCGGUCGCACUAGUGUGGAAUUCUCGGGUGUCAAGG"}}, "note": "Whole data set: some 9,900 sequences, median “r (bound/input frequency ratio)” near 0.7, cut for the highest 2% near 6.5. Shown is part of a subset that was picked to be rich in the highest values.", "data": [{"biological_target": "TDP-43 (Homo sapiens, UniProt Q13148 1-414)", "sequence (Q13148 whole entry)": "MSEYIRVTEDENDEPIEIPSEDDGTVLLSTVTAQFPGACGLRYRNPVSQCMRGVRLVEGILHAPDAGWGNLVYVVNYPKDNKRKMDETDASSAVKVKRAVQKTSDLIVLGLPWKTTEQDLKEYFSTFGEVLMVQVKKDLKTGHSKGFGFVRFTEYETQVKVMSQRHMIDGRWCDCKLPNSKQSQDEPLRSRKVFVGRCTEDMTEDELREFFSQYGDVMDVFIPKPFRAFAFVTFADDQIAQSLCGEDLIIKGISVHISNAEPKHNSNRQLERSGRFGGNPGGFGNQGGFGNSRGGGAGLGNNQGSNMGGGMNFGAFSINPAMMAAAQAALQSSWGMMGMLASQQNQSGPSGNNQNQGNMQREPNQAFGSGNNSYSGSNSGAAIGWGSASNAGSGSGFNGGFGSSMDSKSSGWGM", "experiment": "RNA Bind-n-Seq with designed 260-mer pool; 25 mM Tris-HCl, 150 mM KCl, 3 mM MgCl2, BSA (printed 500 mg/mL), 20 units/mL SUPERase IN; pH not stated; 500 nM RNA pool, 1 h, 4 C; TDP-43 5, 50, 500 nM; high values mean tight binding", "details": "protein: recombinant; tags: SBP (GST cleaved off with PreScission; pGEX-GST-SBP)", "method_in_brief": "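Binding (R) is the ratio of each oligo's mapped-read-normalized abundance in the bound fraction to its abundance in the input. To obtain it, SBP-tagged recombinant TDP-43 (5, 50 or 500 nM) on streptavidin beads was incubated with 500 nM of an in vitro-transcribed 260-nt 3′ UTR oligo pool for 1 h at 4 °C in 25 mM Tris-HCl, 150 mM KCl, 3 mM MgCl2, BSA and SUPERase IN. The RNA retained after washing was released with biotin, then reverse transcribed, amplified by PCR and sequenced.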", "values": [{"binder": "B1", "binding signal": "0.914 R (bound/input frequency ratio)"}, {"binder": "B2", "binding signal": "1.71 R (bound/input frequency ratio)"}, {"binder": "B3", "binding signal": "1.07 R (bound/input frequency ratio)"}, {"binder": "B4", "binding signal": "0.292 R (bound/input frequency ratio)"}, {"binder": "B5", "binding signal": "0.689 R (bound/input frequency ratio)"}, {"binder": "B6", "binding signal": "0.976 R (bound/input frequency ratio)"}, {"binder": "B7", "binding signal": "3.31 R (bound/input frequency ratio)"}, {"binder": "B8", "binding signal": "4.45 R (bound/input frequency ratio)"}, {"binder": "B9", "binding signal": "4.65 R (bound/input frequency ratio)"}, {"binder": "B10", "binding signal": "7.21 R (bound/input frequency ratio)"}, {"binder": "B11", "binding signal": "6.59 R (bound/input frequency ratio)"}, {"binder": "B12", "binding signal": "3.7 R (bound/input frequency ratio)"}, {"binder": "B13", "binding signal": "6.3 R (bound/input frequency ratio)"}, {"binder": "B14", "binding signal": "7.62 R (bound/input frequency ratio)"}, {"binder": "B15", "binding signal": "8.35 R (bound/input frequency ratio)"}]}]}
